Reference: PubChem BioAssay AID1159580 (chemical genetic matrix, 2015)
Hit rate of the full screen: of about 5,500 compounds, about 2,000 (36%) were called active. Not shown: some 18% with an inconclusive outcome. No stated cut-off is given here; in the data, active means normalized growth mostly below about 0.91 (no sharp cut-off); inconclusive means no clear call, values can overlap the other calls; inactive means mostly above about 0.92. Some of the results follow.

Experiment: chemical genetic growth profiling, strain panel (AID 1159580);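 further: tested at 20 µM; growth read once vehicle control cultures reached saturation at 30 °C; 1 = growth at the plate median or of vehicle wells; lower values mean less growth of the strain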
Conditions: S. cerevisiae deletion strains, growth OD

Measured: normalized growth

C[C@@H]1O[C@@H](O[C@H]2C[C@@H](O)[C@]3(CO)[C@H]4[C@H](O)C[C@]5(C)[C@@H](C6=CC(=O)OC6)CC[C@]5(O)[C@@H]4CC[C@]3(O)C2)[C@H](O)[C@H](O)[C@H]1O
inactive: locus YAL040C, strain CLN3, hits give low values 0.989 | locus YCL061C, strain MRC1 (second series), hits give low values 0.996 | locus YDR150W, strain NUM1, hits give low values 1 | locus YDR363W, strain ESC2, hits give low values 0.984 | locus YER002W, strain NOP16, hits give low values 1.02 | locus YGR078C, strain PAC10, hits give low values 0.985 | locus YGR229C, strain SMI1, hits give low values 0.993 | locus YJR075W, strain HOC1, hits give low values 0.997 | locus YMR263W, strain SAP30, hits give low values 0.996 | locus YMR307W, strain GAS1, hits give low values 0.995 | locus YNL175C, strain NOP13, hits give low values 1.02 | locus YNL197C, strain WHI3, hits give low values 1.03 | locus YNL224C, strain SQS1, hits give low values 0.988 | locus YOR083W, strain WHI5 (second series), hits give low values 1
